The list is a sample of the results.
LmPK act: boosts Leishmania mexicana pyruvate kinase activity | Q27686 | purified LmPK, Kinase-Glo ATP luminescence, 1 h | activity change, negative = inhibition, % at 57.5 µM | 290,000 tested, under 10 active | AID 1722; calls by dose curve
Target sequence (Q27686 whole entry, looked up): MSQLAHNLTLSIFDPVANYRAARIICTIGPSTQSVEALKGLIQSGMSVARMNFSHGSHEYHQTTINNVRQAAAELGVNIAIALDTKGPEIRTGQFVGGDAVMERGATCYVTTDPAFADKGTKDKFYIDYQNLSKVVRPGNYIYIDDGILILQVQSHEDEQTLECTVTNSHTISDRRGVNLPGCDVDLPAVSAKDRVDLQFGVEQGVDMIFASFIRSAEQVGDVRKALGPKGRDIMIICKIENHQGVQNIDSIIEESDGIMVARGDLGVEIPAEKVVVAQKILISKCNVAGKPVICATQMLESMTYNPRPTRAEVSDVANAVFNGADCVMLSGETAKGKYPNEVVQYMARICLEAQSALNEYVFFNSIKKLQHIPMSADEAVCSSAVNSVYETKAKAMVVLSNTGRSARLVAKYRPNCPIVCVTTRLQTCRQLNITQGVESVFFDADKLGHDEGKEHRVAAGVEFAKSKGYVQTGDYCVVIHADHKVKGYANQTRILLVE
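Purified LmPK (0.1 nM) converted ADP (0.1 mM, ~10-fold below Km) plus PEP (0.5 mM, at Km) to ATP over 1 h at room temperature in pH 7.2 imidazole buffer. Generated ATP was read by luciferase luminescence.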
An asterisk follows results filed as active.

SMILES | LmPK act
Cc1cc(C)c(S(=O)(=O)/N=C2/C=C(Sc3ncn[nH]3)C(=O)c3ccccc32)cc1C | -63
Cc1cc(C(=O)Nc2ccc(OCc3ccccc3)cc2)c(C)o1 | -76
COc1ccc(/C=N/OC(=O)Nc2ccccc2OC)cc1 | -31
COc1cccc(C(=O)O/N=C(\C)c2cnccn2)c1 | -48
COc1ccccc1/C=N/Nc1nccnc1Cl | -100
C/C(=N/NC(=O)c1ccoc1C)c1ccc(NC(=O)c2ccncc2)cc1 | -39
CC(C(=O)O)c1ccc(N2Cc3ccccc3C2=O)cc1 (centres undefined) | -44
Cc1n[nH]c(=O)nc1N/N=C/c1ccco1 | -47
CCc1ccc(NC(=O)c2ccccc2SC)cc1 | -45
c1ccc(-c2cn3c4c(sc3n2)CCCC4)cc1 | -92
O=S(=O)(Nc1ccc(O)c(NS(=O)(=O)c2ccccc2)c1)c1ccccc1 | -69
CCCCn1c(-c2sccc2C)n[nH]c1=S | -67
S=c1[nH]nc(C2CCCCC2)n1/N=C/c1c(Cl)cccc1Cl | -40
Oc1ccc(N2CCN(Cc3c(-c4ccccc4)nc4ccccn34)CC2)cc1 | -40
CC(=O)Oc1c(Br)cc(N(C(C)=O)S(=O)(=O)c2ccccc2)c2ccccc12 | -48
O=C(N/N=C/c1ccccc1OCC(=O)N1CCCC1)C(=O)Nc1ccccc1F | -51
CC1(C)Oc2ccc(NC(=O)C3COc4ccccc4O3)cc2O1 (centres undefined) | -46
COc1cccc(/C=N/NC(=O)c2ccoc2C)c1 | -76
COc1cccc(C(=O)Nc2ccc(C(F)(F)F)n(C)c2=O)c1 | -43
C=CCc1c(C)[nH]c2c(OC)cccc2c1=S | -74
COc1ccc(-c2nc3nc(C)cc(C)n3n2)cc1 | -34
O=C(Nc1nc2c(s1)CCCC2=O)c1cnccn1 | -74
[O-][n+]1c2ccccc2[n+]([O-])c2cc(O)ccc21 | -38
O=C1c2ccccc2NC(c2ccc(O)c(O)c2)N1c1ccccc1Cl (centres undefined) | -34
Cc1ccc(O)c(-n2nc3ccccc3n2)c1 | -46
SMILES | LmPK act
Cn1cccc1C(=O)C(=O)Nc1ccccc1 | -95
Cc1oc(-c2nc3ccccc3n2C)cc1C(=O)c1ccccc1 | -80
C=CC[n+]1ccc(/C=C2\C=Cc3cc(C)ccc3N2CC)c2ccccc21 | -39
Cn1c(=O)[nH]c2nnc(-c3ccc(Cl)c(Cl)c3)nc2c1=O | -39
CCOc1cc(/C=C2\SC(=N)N(c3nccs3)C2=O)ccc1OCCN1CCOCC1 | -30
O=C(OCc1csc(-c2ccccc2)n1)c1ccccc1O | -32
CC(C)CCC(CC(C)O)c1n[nH]c(=S)n1-c1ccccc1 (centres undefined) | -65
C=CCN1C(=O)/C(=c2\sc3nc(=O)c(Cc4ccccc4Cl)nn3c2=O)c2ccccc21 | -49
O=C(N=Nc1ccc(NOC(=O)c2ccccc2Br)cc1)c1ccccc1O | -50
O=C(OCc1ccc(F)cc1Cl)c1ccccn1 | -36
S=c1[nH]nc(-c2cccc3ccccc23)n1-c1cccnc1 | -72
O=C(Nc1ccc(N2CCOCC2)cc1)c1cn2ccccc2n1 | -86
CCC1=NNc2cccc3c(OC)ccc1c23 | -52
CCOc1ccc2nc(NC(=O)c3ccoc3C)sc2c1 | -85
COc1ccccc1-n1c(CCn2nc(C)c(Br)c2C)n[nH]c1=S | -57
COc1ccccc1Nc1nc2ccccc2n1C | -33
Cc1ccc(N=Cc2c(C)[nH]n(-c3nc4ccccc4[nH]3)c2=O)cc1 | -64
COC(=O)c1sccc1NC(=O)Nc1cccc(F)c1 | -78
S=c1[nH]nc(Cc2ccccc2)n1-c1cccc2ccccc12 | -70
Fc1ccc(-n2nnc(-c3cnc4ccccc4c3)n2)cc1 | -41
O=C(NNc1cc(C(F)(F)F)nc2ccccc12)Nc1cccc(Cl)c1 | -30
COc1ccc2[nH]c(C(=O)Nc3cccc(C)n3)cc2c1 | -80
Cc1n[nH]c(=O)nc1N/N=C/c1ccc(O)c([N+](=O)[O-])c1 | -43
Cc1ccc(SCc2cn3c(C)csc3n2)cc1 | -57
CC(C)n1c(CSCc2ccc(Cl)cc2Cl)n[nH]c1=S | -64
SMILES | LmPK act
COc1ccccc1NC(=O)Nc1ccc(F)c(F)c1 | -31
O=C(CCc1ccc(O)c(O)c1)N/N=C/c1ccc2c(c1)OCO2 | -51
c1ccc(CCN(Cc2ccccc2)C2CCN(C3CCCC3)CC2)cc1 | -34
COc1ccc(NC2CCCCC2NS(=O)(=O)c2ccc(C)cc2)cc1 (centres undefined) | -31
O=c1nc(N/N=C/C=C/c2ccccc2)cn[nH]1 | -32
CC(=O)Oc1ccc2cc(-c3ccccc3)c(=O)oc2c1 | -49
C/C(=N/OC(=O)c1ccc(C(F)(F)F)cc1)c1oc(C)nc1C | -40
COc1ccc(CCC(=O)Nc2sccc2C#N)cc1 | -39
Brc1ccc(N=Nc2ccc3ccccc3n2)cc1 | -88
COc1ccc(C2=CC(=O)C=CC2=O)cc1 | -101
S=c1[nH]nc(C23CC4CC(CC(C4)C2)C3)n1Cc1ccco1 | -34
COc1ccccc1-n1c(CNC(=O)COc2ccccc2)n[nH]c1=S | -50
CC(=O)Oc1ccc(OC(C)=O)c(SCCCCCN2CCOCC2)c1 | -56
Cc1occc1C(=O)N/N=C/c1ccccc1[N+](=O)[O-] | -66
Cc1nc(/C(N)=N/OC(=O)c2ccc(Cl)cc2)c(C(F)(F)F)o1 | -53
CS/C(Nc1cc(Cl)ccc1Cl)=C(/C#N)C(=O)c1ccco1 | -95

High-throughput results deposited in PubChem BioAssay by National Center for Advancing Translational Sciences (NCATS).
